Source: PubChem BioAssay AID602143 (Vanderbilt Specialized Chemistry Center, 2011)
“And” between values parts separate entries of the source, which are not always exact repeats. Equal entries are not always repeated. The source made the active and inactive calls. No stated cut-off is given here; in the data, active means remaining activity below about 50%; inactive means the rest.

What follows are compounds tested against Phospholipase D2 (Homo sapiens) (UniProt O14939) (assay: cellular phospholipase D2 activity inhibition – cell-based, HEK293, single concentration (AID 602143;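 further: tested at 200 nM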)). Conditions: HEK293 cellular PLD2 activity, percent of control; hits give low values.
Chain of Phospholipase D2 (Homo sapiens) (O14939 whole entry, looked up): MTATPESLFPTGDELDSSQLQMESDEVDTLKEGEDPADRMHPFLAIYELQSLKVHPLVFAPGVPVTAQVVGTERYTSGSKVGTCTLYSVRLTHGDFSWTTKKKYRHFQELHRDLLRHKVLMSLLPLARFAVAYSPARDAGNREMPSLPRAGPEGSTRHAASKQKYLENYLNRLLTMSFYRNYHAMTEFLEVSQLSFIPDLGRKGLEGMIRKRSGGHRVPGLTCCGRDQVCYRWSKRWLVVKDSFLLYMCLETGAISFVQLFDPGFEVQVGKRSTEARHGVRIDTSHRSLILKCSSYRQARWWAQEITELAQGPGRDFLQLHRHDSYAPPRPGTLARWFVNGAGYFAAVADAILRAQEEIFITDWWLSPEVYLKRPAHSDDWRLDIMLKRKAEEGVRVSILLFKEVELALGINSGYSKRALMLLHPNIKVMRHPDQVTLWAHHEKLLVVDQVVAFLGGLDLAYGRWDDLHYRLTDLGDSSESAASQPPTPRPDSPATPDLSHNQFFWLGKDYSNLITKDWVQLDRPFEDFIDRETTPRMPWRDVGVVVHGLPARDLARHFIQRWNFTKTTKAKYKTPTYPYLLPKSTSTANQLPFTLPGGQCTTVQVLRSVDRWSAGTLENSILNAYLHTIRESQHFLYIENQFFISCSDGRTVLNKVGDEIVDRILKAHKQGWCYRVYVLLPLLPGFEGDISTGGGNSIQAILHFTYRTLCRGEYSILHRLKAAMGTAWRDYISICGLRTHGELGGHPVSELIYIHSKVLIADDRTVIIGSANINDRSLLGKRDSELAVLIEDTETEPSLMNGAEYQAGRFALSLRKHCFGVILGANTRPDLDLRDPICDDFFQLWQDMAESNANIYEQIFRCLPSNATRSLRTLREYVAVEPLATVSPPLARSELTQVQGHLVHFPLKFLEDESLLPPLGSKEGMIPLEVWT
Chain of Phospholipase D2 (Homo sapiens) (O14939 whole entry, looked up): as above
With O=C(NCCN1CCC2(CC1)CNc1ccccc12)c1cnc2ccccc2c1 the remaining activity was 90% (inactive). In the case of O=C(NCCN1CCC(n2c(=O)[nH]c3ccccc32)CC1)c1cnc2ccccc2n1, the remaining activity was 87.4% (inactive). For Cc1ccc(C(=O)NCCN2CCN(c3ncccn3)CC2)cc1, the remaining activity was 85.6% (inactive). In the case of O=c1[nH]c2ccccc2n1C1CCN(CCNS(=O)(=O)c2cccc3cccnc23)CC1, the remaining activity was 112% (inactive). In the case of C[C@@H](CN1CCC(n2c(=O)[nH]c3ccccc32)CC1)NC(=O)Cc1cccs1, the remaining activity was 99.6% (inactive). In the case of O=C(NCCN1CCC(n2c(=O)[nH]c3ccccc32)CC1)c1ccccc1-c1ccccc1, the remaining activity was 83.4% (inactive). For O=C(c1ccc(Cl)cc1)N(CCN1CCC(n2c(=O)[nH]c3ccccc32)CC1)C(=O)c1ccc(Cl)cc1, the remaining activity was 94.2% (inactive). For O=C(NCCN1CCC(n2nnc3ccccc32)CC1)c1cnc2ccccc2c1, the remaining activity was 77.7% (inactive). With O=c1[nH]c2ccccc2n1C1CCN(CCNS(=O)(=O)c2ccc(Cl)cc2)CC1 the remaining activity was 115% (inactive). Cc1cccc(NC(=S)NCCN2CCC(n3c(=O)[nH]c4ccccc43)CC2)c1 was tested, and the remaining activity was 113% (inactive). For CCNC(=S)NCCN1CCC(n2c(=O)[nH]c3ccccc32)CC1, the remaining activity was 78.2% (inactive). For O=C(NCCN1CCC2(C=Cc3ccccc32)CC1)c1ccc2ccccc2c1, the remaining activity was 119% (inactive). Cn1c(=O)n(C2CCN(CCNC(=O)c3ccc4ccccc4c3)CC2)c2ccccc21 was tested, and the remaining activity was 52.7% (inactive). For O=c1[nH]c2ccccc2n1C1CCN(CCNS(=O)(=O)c2ccc(OC(F)(F)F)cc2)CC1, the remaining activity was 81% (inactive). For CC(=O)c1cccc(NC(=O)NCCN2CCC(n3c(=O)[nH]c4ccccc43)CC2)c1, the remaining activity was 118% (inactive). With C[C@@H](CN1CCC(n2c(=O)[nH]c3ccccc32)CC1)NC(=O)COc1ccccc1 the remaining activity was 88.2% (inactive). O=C1c2ccccc2C(=O)N1CCN1CCC(n2c(=O)[nH]c3cc(Cl)ccc32)CC1 was tested, and the remaining activity was 90.8% (inactive). In the case of Nc1ccc(C(=O)NCCN2CCC(n3c(=O)[nH]c4ccccc43)CC2)c(F)c1, the remaining activity was 60.4% (inactive). In the case of O=C(NCCN1CCN(c2ccccn2)CC1)c1ccc(C(F)(F)F)cc1, the remaining activity was 117% (inactive). With CC(C(=O)NCCN1CCN(c2ccncc2)CC1)(c1ccccc1)c1ccccc1 the remaining activity was 110% (inactive). In the case of C[C@H](CN1CCC(n2nnc3ccccc32)CC1)NC(=O)c1ccc2ccccc2c1, the remaining activity was 48.2% (active). C[C@@H](NC(=O)NCCN1CCC(n2c(=O)[nH]c3ccccc32)CC1)c1ccccc1 was tested, and the remaining activity was 107% (inactive) and 123% (inactive). C[C@@H](CN1CCC(n2c(=O)[nH]c3cc(Br)ccc32)CC1)NC(=O)c1ccc(F)cc1 was tested, and the remaining activity was 80.4% (inactive). In the case of CCOC(=O)CNC(=O)NCCN1CCC(n2c(=O)[nH]c3ccccc32)CC1, the remaining activity was 121% (inactive). With Cc1ccc(C(=O)NCCN2CCN(c3ccncc3)CC2)cc1 the remaining activity was 114% (inactive). With O=c1[nH]c2ccccc2n1C1CCN(CCNS(=O)(=O)c2cc(Cl)ccc2Cl)CC1 the remaining activity was 68.8% (inactive). With O=C(NCCN1CCN(c2ncccn2)CC1)c1ccc(F)cc1 the remaining activity was 92.2% (inactive). For O=C(NCCN1CCN(c2ccncc2)CC1)c1ccccc1-c1ccccc1, the remaining activity was 83.2% (inactive). C[C@H](N)CN1CCC(c2nc3ccccc3n2C)CC1 (tested in a mixture with another compound) was tested, and the remaining activity was 81.2% (inactive). CN1CCC2(CCN(CCNC(=O)[C@H]3C[C@@H]3c3ccccc3)CC2)C1=O was tested, and the remaining activity was 102% (inactive). In the case of O=C(NCCN1CCC(n2nnc3ccccc32)CC1)c1ccc2ccccc2c1, the remaining activity was 0.808% (active). In the case of C[C@@H](CN1CCC(n2c(=O)[nH]c3ccccc32)CC1)NC(=O)c1cc2cc(F)ccc2[nH]1, the remaining activity was 0.758% (active). COc1ccc(S(=O)(=O)NCCN2CCC(n3c(=O)[nH]c4ccccc43)CC2)cc1 was tested, and the remaining activity was 127% (inactive). For O=C(NCCN1CCC(n2c(=O)[nH]c3ccccc32)CC1)Nc1ccccc1C(F)(F)F, the remaining activity was 114% (inactive). In the case of Cc1ccc(NC(=S)NCCN2CCC(n3c(=O)[nH]c4ccccc43)CC2)cc1, the remaining activity was 146% (inactive). Cc1ccc(C(=O)NCCN2CCC(n3c(=O)[nH]c4cc(Br)ccc43)CC2)cc1 was tested, and the remaining activity was 21.8% (active). In the case of O=c1[nH]c2ccccc2n1C1CCN(CCNC(=S)Nc2cccc3ccccc23)CC1, the remaining activity was 100% (inactive). O=C(NCCN1CCC2(CCc3ccccc32)CC1)c1ccc2ccccc2c1 was tested, and the remaining activity was 124% (inactive). O=C(C1C[C@@H]1c1ccccc1)N1CCC2(CC1)C(=O)NCN2c1ccccc1 (some centres undefined) was tested, and the remaining activity was 84% (inactive).
